Sampled rows, rich in hits. Any-hit rate of the full collection: about 2.8%.
PAFAH1B2 inh: blocks human PAF acetylhydrolase 1b catalytic subunit 2 | recombinant PAFAH1B2, FP-rhodamine activity probe, fluorescence polarization | inhibition, % at 3.39 µM | 1.2% of 340,000 active | AID 492953;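 active = inhibition above the mean of all tested compounds plus 3 SD, cut at about 24% in these data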;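 note: 0% = enzyme with DMSO and 100% = wells lacking PAFAH1B2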
HTRA1 inh: blocks human HTRA1 serine peptidase; Q92743; AID 504803; inhibition, % at 5.96 µM; recombinant HTRA1, FP-rhodamine activity-based probe, fluorescence polarization; 0.5% of 340,000 active; in the data active = inhibition above about 36%;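 note: 0% = enzyme with DMSO and 100% = wells lacking enzyme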
Target sequence (Q92743 whole entry, looked up): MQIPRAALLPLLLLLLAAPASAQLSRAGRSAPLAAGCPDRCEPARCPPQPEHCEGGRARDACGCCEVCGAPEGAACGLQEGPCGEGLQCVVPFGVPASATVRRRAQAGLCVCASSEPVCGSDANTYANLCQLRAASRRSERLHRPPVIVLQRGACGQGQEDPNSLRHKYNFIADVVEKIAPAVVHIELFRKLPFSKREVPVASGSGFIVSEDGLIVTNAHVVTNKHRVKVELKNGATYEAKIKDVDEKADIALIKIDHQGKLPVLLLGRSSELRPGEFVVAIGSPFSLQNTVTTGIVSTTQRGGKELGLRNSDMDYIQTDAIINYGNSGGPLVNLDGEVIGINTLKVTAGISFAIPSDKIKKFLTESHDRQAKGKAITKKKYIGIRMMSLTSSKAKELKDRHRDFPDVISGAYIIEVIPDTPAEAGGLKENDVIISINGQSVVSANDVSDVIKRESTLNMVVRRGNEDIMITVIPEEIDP
PAFAH1B3 inh: blocks human PAF acetylhydrolase 1B catalytic subunit 3 | Q15102 | AID 492972 | inhibition, % at 3.39 µM | 0.28% of 340,000 active | recombinant PAFAH1B3, FP-rhodamine probe, fluorescence polarization;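 active = inhibition above the screen-wide average of all tested compounds plus 3 SD, cut at about 25% in these data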;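 note: 0% = enzyme with DMSO only and 100% = wells lacking PAFAH1B3 protein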
pPAFAH inh: inhibitors of human plasma PAF acetylhydrolase (pPAFAH). Q13093. recombinant pPAFAH, FP-rhodamine probe fluorescence polarization. inhibition, % at 3.39 µM. 1.5% of 330,000 active. AID 463082;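 active = inhibition above the mean inhibition across the screen plus 3 SD, cut at about 25% in these data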;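 note: inhibitors block binding of the rhodamine activity-based probe so polarization drops; 0% = enzyme with DMSO and 100% = wells lacking pPAFAH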
PAFAH2 FP inh: inhibitors of human PAFAH2; recombinant PAFAH2, FP-rhodamine activity probe, fluorescence polarization; 0.99% of 340,000 active; inhibition, % at 3.39 µM; AID 492956; Q99487;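 active = inhibition above the mean over all tested compounds plus 3 SD, cut at about 30% in these data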;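 note: inhibitors block probe labeling of enzyme so polarization drops; 0% = enzyme with DMSO and 100% = wells lacking PAFAH2 protein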
DAGLB inh: blocks human DAGLB lipase activity | 0.059% of 340,000 active | Q8NCG7 | HEK293T DAGLB membrane lysate, EnzChek fluorogenic substrate | inhibition, % at 5.17 µM; in the data active = inhibition above about 34%;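 note: 0% = enzyme with vehicle and 100% = wells lacking enzyme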
* hit, by the source's call; . = no result shown.

SMILES	PAFAH1B2 inh	HTRA1 inh	PAFAH1B3 inh	pPAFAH inh	PAFAH2 FP inh	DAGLB inh
CCOc1ccc(NS(=O)(=O)c2cc3c4c(c2)CCN4C(=O)CC3)cc1	1	-6	0	25*	2	2
CCN(CC)c1ccc(/C=C2/C(=O)ON=C2C)cc1	11	-1	-2	4	2	16
OCCCNc1cc(-c2ccccc2)nc2cc(-c3ccc(F)cc3)nn12	26*	-58	5	4	-10	-1
O=C1c2ccccc2C(=O)N1CCC#Cc1ccc2cc(CCCO)oc(=O)c2c1	-4	-5	1	1	-10	0
COc1ccc(-c2cc(-c3c(O)c(OC)c4occc4c3OC)[nH]n2)cc1OC	4	24	10	34*	17	0
COc1cccc(OC)c1OCCCNC1CCCC1	-4	8	5	-7	-16	-3
CCOC(=O)c1c(C)[nH]c(O)c1C=Nc1ccc(C(F)(F)F)cc1	18	62*	31*	8	13	-3
Cc1cc(NCCCO)n2nc(-c3cccs3)cc2n1	5	-2	1	1	-4	0
O=C(C[C@H]1C/C=C\C[C@@H](Cc2ccc(F)cc2)C(=O)OC[C@H]2CCCN2C1=O)N[C@@H](CO)Cc1ccccc1	35*	-2	2	7	-3	0
O=C1Nc2ccc(F)cc2C12Nc1ccccc1-c1nnc(SCc3ccccc3Cl)nc1O2 (stereo not drawn)	25*	-5	9	2	24	17
CC(=O)c1ccc(NS(=O)(=O)c2ccc3c(c2)N(C(C)=O)CCO3)cc1	2	-2	-2	1	7	-1
Cc1ccc(S(=O)(=O)c2ccc(Cl)cc2)cc1S(=O)(=O)N1CCN(C)CC1	26*	0	4	6	-1	2
Cn1c(SCc2ccc(Br)cc2)nnc1-c1cccs1	24*	0	-1	2	0	0
Cc1nonc1NC(=O)CSc1nc2ccccc2o1	6	3	-2	1	1	0
Cn1c(N)nc2nc[nH]c2c1=S	4	-1	4	.	6	0
O=C(O)/C(=C\c1ccc(Cl)c([N+](=O)[O-])c1)c1ccc(S(=O)(=O)N2CCCC2)s1	11	-16	10	20	22	7
O=C(NNC(=O)C1CCN(S(=O)(=O)c2ccc(Cl)cc2)CC1)c1ccccc1	34*	6	-3	-1	8	0
CC(=O)Nc1ccc(S(=O)(=O)Nc2ccc(Cc3ccncc3)cc2)cc1	5	-6	5	29*	0	-1
Cc1c(CCC(=O)O)c(=O)oc2cc(OCc3ccccc3F)ccc12	15	-4	0	16	1	0
O=C(Nc1ccc(N2CCOCC2)cc1)C1(c2ccc(Cl)cc2)CCC1	80*	3	-4	8	-2	2
Cc1ccc(S(=O)(=O)NNC(=O)C(=O)NNS(=O)(=O)c2ccc(C)cc2)cc1	28*	4	-4	1	2	2
CCOCCn1c(=NC(=O)CSCC(=O)N2CCOCC2)sc2cc(OC)ccc21	6	0	5	6	-7	-1
CN1CCN(C(c2ccc(C(F)(F)F)cc2)c2ccc3cccnc3c2O)CC1 (stereo not drawn)	.	.	.	7	.	.
CCN(C(=O)COC(=O)c1ccc([N+](=O)[O-])o1)c1cccc2ccccc12	1	17	0	3	12	-2
Cc1cc(NS(=O)(=O)c2ccc(Nc3nc(-c4sc(NC(=O)c5ccccc5)nc4C)cs3)cc2)no1	.	.	.	69*	.	.
SMILES	PAFAH1B2 inh	HTRA1 inh	PAFAH1B3 inh	pPAFAH inh	PAFAH2 FP inh	DAGLB inh
Cc1ccc([C@H]2C(C(=O)O)=CC[C@@H](c3cccs3)N2S(=O)(=O)c2ccc(C)cc2)cc1	27*	-7	0	0	7	5
CCc1ccc(C2CC(c3ccc(Cl)cc3)n3nc(N)nc3N2)cc1 (stereo not drawn)	36*	-6	5	-3	5	6
N#CC1=C(c2ccc(-c3ccccc3)cc2)COC1=O	2	-37	2	26*	2	1
COc1ccc(NS(=O)(=O)c2cccc(NC(=O)CCS(=O)(=O)c3ccccc3)c2)cc1	3	-7	0	34*	8	0
Cc1ccc(C(=O)CCC(=O)Nc2ccccc2C)c(C)c1	0	-4	8	-3	0	-3
CCOc1ccc(NC(=O)CSc2nnc(-c3cc(C)[nH]n3)n2N)cc1	-1	-3	1	5	3	0
N/C(=N\OC(=O)Cc1ccccc1)c1cccc(Br)c1	30*	-7	7	0	5	-10
CCOC(=O)Cc1cc(=O)n2[nH]c(-c3ccc(C)cc3)cc2n1	3	6	-1	34*	6	2
CCCCOc1cccc(-c2cc(C(=O)NNC(=S)NCC)c3ccccc3n2)c1	5	-10	4	21	8	-2
Cc1c(CCC(=O)O)c(=O)oc2c(C)c3occ(-c4ccc(Br)cc4)c3cc12	5	-16	7	.	11	5
CC(=O)Nn1cnc2c(c1=O)C1(CCCC1)Cc1ccccc1-2	25*	8	16	7	-1	1
CN(C)S(=O)(=O)c1cccc(NC(=O)COC(=O)c2c[nH]c(=O)[nH]c2=O)c1	-1	-3	2	-5	-1	0
CCOc1ccc(C(C(=O)NC2CCCCC2)N(C(=O)c2csnn2)C2CC2)cc1 (stereo not drawn)	3	-4	0	-1	-3	-1
COc1ccc(/C=N/NC(=O)c2ccc(CSc3nc(C)cc(C)n3)cc2)cc1O	1	-57	3	16	-13	-1
O=C(Nc1ccc2nc(-c3ccco3)c(-c3ccco3)nc2c1)N1CCCCCC1	.	.	.	69*	.	.
CC1=C(C(=O)OCCCCCl)C(c2cc3c(cc2Br)OCO3)NC(=O)N1 (stereo not drawn)	13	-28	13	0	-9	5
Brc1ccc(CSc2nnc(-c3cnccn3)n2Cc2ccco2)cc1	30*	-15	1	8	-2	-2
O=C(Cn1cnc2scc(-c3cccc([N+](=O)[O-])c3)c2c1=O)NCc1ccco1	-4	-2	4	26*	18	-1
CCN(CC(=O)Nc1ccc(NC(C)=O)cc1)C(=O)/C=C/c1ccc(S(=O)(=O)N2CCCCCC2)cc1	2	-2	0	6	-4	0
Cc1ccc(CN2C(=O)C(C)Nc3ncnc(N4CCN(c5ccccn5)CC4)c32)cc1 (stereo not drawn)	-2	-21	6	11	-3	1
Cc1ccc(S(=O)(=O)N2CCN(C(=O)COC(=O)CNC(=O)c3ccc(Cl)cc3Cl)CC2)c(C)c1	3	1	-1	.	6	-2
Cc1ccc(CNS(=O)(=O)c2c(C)[nH]c(=O)[nH]c2=O)cc1	4	10	3	.	3	0
Cc1ccc(Nc2nc(N/N=C\c3ccc4c(c3)OCO4)nc(N3CCOCC3)n2)cc1	-2	-5	8	8	-9	1
O=C(COC(=O)c1ccccc1Br)NC1CCCCCCC1	12	-6	14	32*	86*	-8
